Test results: PubChem BioAssay AID1159580 (chemical genetic matrix, 2015)
Hit rate of the full screen: of about 5,500 compounds, about 2,000 (36%) were called active. Not shown: some 18% with an inconclusive outcome. No stated cut-off is given here; in the data, active means normalized growth mostly below about 0.91 (no sharp cut-off); inconclusive means no clear call, values can overlap the other calls; inactive means mostly above about 0.92. Some of the results follow.

Experiment: chemical genetic growth profiling, strain panel (AID 1159580);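 further: tested at 20 µM; growth read once vehicle control cultures reached saturation at 30 °C; 1 = growth at the plate median or of vehicle wells; lower values mean less growth of the strain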
Conditions: S. cerevisiae deletion strains, growth OD
[1] = locus YAL013W, strain DEP1, active compounds read low
[2] = locus YAL040C, strain CLN3, active compounds read low
[3] = locus YCL061C, strain MRC1 (second series), active compounds read low
[4] = locus YDR363W, strain ESC2, active compounds read low
[5] = locus YER002W, strain NOP16, active compounds read low
[6] = locus YMR307W, strain GAS1, active compounds read low
[7] = locus YNL175C, strain NOP13, active compounds read low
[8] = locus YNL197C, strain WHI3, active compounds read low
[9] = locus YNL224C, strain SQS1, active compounds read low
[10] = locus YOR083W, strain WHI5 (second series), active compounds read low

Measured: normalized growth

C=CCN1CC[C@]23CCCCC2[C@H]1Cc1ccc(O)cc13 (some centres not stated)
inactive: [1] 1.02 | [2] 1.01 | [3] 1.01 | [4] 1.02 | [5] 1 | locus YGR078C, strain PAC10, active compounds read low 0.995 | locus YJR075W, strain HOC1, active compounds read low 0.999 | [6] 1.01 | locus YNL153C, strain GIM3, active compounds read low 1.02 | [7] 1.01 | [8] 0.997 | [9] 0.988 | [10] 1.01

C=CCN1CCC23c4c5ccc(O)c4O[C@H]2C(=O)CC[C@@]3(O)C1C5 (some centres not stated)
inactive: [1] 1.01 | [2] 1 | [3] 1 | [4] 1.01 | [5] 0.994 | locus YMR263W, strain SAP30, active compounds read low 0.998 | [6] 0.998 | [7] 0.997 | [8] 1.01 | [9] 1.01 | locus YNL322C, strain KRE1, active compounds read low 1.01 | [10] 1 | locus YPL055C, strain LGE1, active compounds read low 1.02 | locus YPL241C, strain CIN2, active compounds read low 1
